Screening data: PubChem, National Center for Advancing Translational Sciences (NCATS)
This excerpt belongs to a sample that is enriched for hits.
Shiga inhibitor: inhibitors of Shiga toxin in Vero cells | Vero cells, Shiga toxin protein synthesis inhibition reporter | inhibition, % at 38.7 µM | AID 2315 | 290,000 compounds, 9.2% hits; in the data active = inhibition mostly above about 28%, no sharp cut-off; inactive = mostly below about 43%; also: 0% is about no effect
AmpC detergent: blocks E. coli AmpC beta-lactamase in detergent assay; Potency, µM (doses to about 114 µM), for inactives: at the top dose activity change, negative = inhibition, usual class: inhibitors; AmpC hydrolysis of nitrocefin, absorbance 480 nm, 0.01% Triton; 370,000 compounds, 0.041% hits; AID 485294;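 also: potency is read from the fitted curve at half-maximal effect; 0% = no-compound wells and -100% = no-enzyme wells; nearly all actives have a fitted effect of over 25% in size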
Target sequence (P00811 whole entry, looked up): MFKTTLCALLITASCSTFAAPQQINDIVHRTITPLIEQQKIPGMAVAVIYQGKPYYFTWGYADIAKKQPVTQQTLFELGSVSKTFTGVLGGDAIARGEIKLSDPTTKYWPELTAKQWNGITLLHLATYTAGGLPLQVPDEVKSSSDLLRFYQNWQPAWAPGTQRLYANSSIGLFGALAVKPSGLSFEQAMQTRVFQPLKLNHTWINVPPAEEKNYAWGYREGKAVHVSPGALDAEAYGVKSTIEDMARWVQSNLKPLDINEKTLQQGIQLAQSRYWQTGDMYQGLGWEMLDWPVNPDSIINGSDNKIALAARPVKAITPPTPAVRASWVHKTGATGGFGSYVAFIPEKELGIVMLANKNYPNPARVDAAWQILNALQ
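20 mM phosphate pH 7.0 + 0.01% (detergent screen) or 0.0001% Triton X-100; 5.3 nM AmpC reagent; cpd preinc 15 min RT; nitrocefin (800 uM stock) to start; A480 q20 s × 4 min; Activity was normalised to no-enzyme and no-compound control wells.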
NS1 inh: inhibitors of influenza NS1 protein function; 270,000 compounds, 0.4% hits; Potency, µM (series often up to 46.1 µM), for the others: top-dose activity, positive = more growth; AID 2326; calls by dose curve; also: potency is read from the fitted curve at half-maximal effect; actives are rising curves; nearly all actives have a fitted effect of over 50% in size
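Recovery from NS1-induced slow growth read by OD600 in budding yeast switched to galactose assay medium (pH 6.0, -URA) at 1:100 dilution. Compound 23 nl per well; the matching strain lacking NS1 serves as control.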
CHX counter: counter-screen hit for Shiga toxin inhibitors, cycloheximide; cell reporter, cycloheximide protein synthesis inhibition counterscreen; 300,000 compounds, 12% hits; max response, %; in the data active = max response mostly above about 13%, no sharp cut-off; inactive = mostly below about 14%; also: read at 38.3 µM for the half of the compounds with a filed dose; 0% is about no effect
AmpC no deterg: AmpC beta-lactamase inhibition without detergent | P00811 | AmpC nitrocefin hydrolysis, absorbance 480 nm, 0.0001% Triton | Potency, µM (titrated, usually from 57.1 µM), for the others: at the top dose activity change, negative = inhibition, actives largely listed as inhibitors | 330,000 compounds, 0.52% hits;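 also: potency is read from the fitted curve at half-maximal effect; plate controls were no compound for no effect and no enzyme for full effect; nearly all actives have a fitted effect of over 20% in size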
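AmpC (5.3 nM in the dispensed reagent) in 20 mM phosphate pH 7.0 with 0.01% (detergent screen) or 0.0001% Triton X-100 was preincubated with compounds for 15 min at room temperature. Nitrocefin was then added from an 800 uM solution, and hydrolysis was followed at 480 nm.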
* hit, by the source's call; ? = inconclusive; . = no result given. Unless noted, calls follow the shape of the dose curve; as a rule, active = well fitted curve in the direction sought with a large enough effect; inconclusive = small, poorly fitted or top-dose-only effect, or another doubt; inactive = no such curve, though single readings can be large; an effect the other way counts as inactive or inconclusive.

SMILES	Shiga inhibitor	AmpC detergent	NS1 inh	CHX counter	AmpC no deterg
Cc1cccc(N(C(=O)Nc2ccccc2)C2=NCC(C)S2)c1 (configuration not stated)	66*	-18%	-46%	30*	-10%
COc1cc(CNc2ccc(N3CCCCC3)cc2)ccc1OCC(=O)NC(C)(C)C	40*	2%	-5%	13*	1%
O=C(O)c1cc(N(Cc2ccccc2O)Cc2cc(O)ccc2O)ccc1O	-4	.	.	-3	.
CS(=O)(=O)NN1C(=O)c2ccccc2NC1c1ccccc1F (configuration not stated)	25	-8%	5%	0	-6%
COc1ccccc1OCC(=O)Nc1ccc2c(c1)OCO2	66*	2%	0%	25*	-21%
O=C(Nc1cccc(F)c1)/C(=C/c1ccco1)NC(=O)c1ccco1	25	4%	9%	20*	-18%
COc1cc(/C=N/NC(=O)c2nc(C)cc(C)n2)ccc1O	48	-4%	3%	17*	-16%
O=c1oc(-c2cccnc2)nc2ccccc12	-1	?	-8%	-2	-8%
O=Nc1ccc(NOC(=O)c2ccccc2)cc1	47*	4%	-20%	44*	-26%
CCOc1ccccc1NC(=O)CSc1nnc2[nH]c(=O)cc(-c3ccccc3)n12	.	-14%	.	.	.
CCOc1ccc(NC(=O)Cn2c(=O)n(-c3cccc(OC)c3)c(=O)c3c4c(sc32)CCCC4)cc1	.	27%	.	.	.
N=C1S/C(=C\c2ccco2)C(=O)N1c1nccs1	59*	2%	.	34*	-43%
CN(C)C(=O)On1c(-c2ccccc2)nc2ccc(Cl)cc21	28	2%	-7%	39	-2%
O=C(NCc1nc(-c2ccc(C(F)(F)F)cc2)no1)c1cccs1	18	-1%	3%	8.2*	-11%
Cc1cccc(NC(=S)N(C)C)c1C	30*	2%	-1%	-2	-6%
O=C(CS(=O)(=O)c1ccc(F)cc1)Nc1nccs1	.	?	.	.	32µM*
Cc1ccccc1OCC(=O)N/N=C/c1ccc([N+](=O)[O-])o1	27	4%	-15%	-1	-10%
CC(C)(C)c1ccc(C(=O)N2CCC(C(=O)NCC3CCCO3)CC2)cc1 (configuration not stated)	35	-1%	1%	20*	42%
O=C(CSCc1ccc(Br)cc1)N1CCCC1	27	-4%	2%	25*	2%
O=C(CCS(=O)(=O)c1ccc(F)cc1)N1CCOCC1	46*	-6%	3%	14*	-17%
O=C(C[C@H]1C/C=C\C[C@H](NC(=O)OCC2c3ccccc3-c3ccccc32)C(=O)OC[C@@H]2CCCN2C1=O)NCCO	.	.	.	.	141%
Cc1ccc(NC(=O)C2CCCCC2C(=O)O)cc1C (configuration not stated)	-3	12%	-1%	-1	-12%
COc1cccc2cc(C(=O)Nc3ccc(F)cc3)c(=Nc3ccc(C(=O)O)cc3)oc12	76*	-6%	.	51*	-45%
COc1ccc(Nc2nc(C)cc(C)n2)cc1Cl	76	-6%	-22%	26*	38%
Cn1c(O)c(N=NC(=O)CNC(=O)c2ccco2)c2ccccc21	-9	-4%	-4%	-1	-9%
SMILES	Shiga inhibitor	AmpC detergent	NS1 inh	CHX counter	AmpC no deterg
CC(C)N1CC(COc2ccc(Cl)cc2Cl)OC1=O (configuration not stated)	35	-6%	0%	16	41%
Cc1ccn2c(NC3CCCC3)c(-c3cccs3)nc2c1	28*	-12%	.	23*	?
CCC(=O)n1nc(-c2cccnc2)nc1NCc1ccc(OC)cc1	2	2%	-48%	-3	12%
COc1ccc(Cn2ccnc2SCC(=O)Nc2ccc3c(c2)OCCO3)cc1	.	5%	.	.	.
O=c1c2ccccc2nnn1CSc1nnc(Nc2ccccc2)s1	-7	?	0%	-1	-20%
COc1ccc2cc(C3NC(=O)c4ccccc4N3)c(Cl)nc2c1 (configuration not stated)	-4	?	.	7	-30%
O=C(NC(=S)Nc1ccc(Cc2ccncc2)cc1)c1ccccc1F	41	-4%	-7%	24*	40%
CCc1ccc(NC(=O)[C@H](C)NC(=O)C2CCN(C(=O)[C@@H](NC(=O)OC(C)(C)C)C(C)C)CC2)cc1	53	1%	1%	14*	167%
Cc1c(NC(=O)c2cc(-n3cnnc3)ccc2Cl)cccc1-c1nc2ccccc2s1	37*	9%	5%	23*	112%
CN(Cc1nc2ccccc2n1C)c1ccccc1	38	-15%	-7%	12	-9%
COc1ccc(CNc2nc(-c3cccnc3)nn2C(=O)C(C)C)cc1	11	?	.	4	3%
Clc1ccccc1OCc1nc(-c2ccc(Br)o2)no1	70*	-14%	-19%	54*	-16%
CCOC(=O)c1ccc(S(=O)(=O)N2CCN(C3CC(=O)N(c4ccccc4C(F)(F)F)C3=O)CC2)cc1 (configuration not stated)	.	?	.	.	143%
COc1ccc(/C=N/N2C(=O)c3ccccc3C2=O)cc1	33*	-12%	12%	18	-12%
CCCC(C)NC(=O)c1sc2nc3n(c(=O)c2c1C)CCC3 (configuration not stated)	29	-2%	.	17*	-9%
CCc1ccc(N(C)S(=O)(=O)c2ccc3[nH]cc(C(=O)NCC4CCCO4)c(=O)c3c2)cc1 (configuration not stated)	.	-4%	.	.	.
COCCn1c(SCC(=O)Nc2ncc(C)s2)nc2sc3c(c2c1=O)CCC3	38	?	2%	25*	18%
Cc1cc(=O)[nH]c(N/N=C/C(C)c2ccccc2)n1 (configuration not stated)	2	1%	3%	10	-7%
CC(=O)c1cnc2cc(-c3ccc(Cl)cc3)nn2c1C	56*	2%	-7%	21*	-18%
O=C(Nc1ccc2c(c1)OCO2)c1cc2nc(C3CC3)cc(C(F)(F)F)n2n1	11	-6%	13%	12*	-13%
O=C(NCc1ccco1)/C(=C/c1cccc(C(F)(F)F)c1)c1nc2ccccc2[nH]1	-1	?	2%	18*	-44%
Cc1ccc(C(=O)c2nc3c(n2O)CCCC3)cc1	11	4%	8%	17	-1%
O=C(Nc1ccc(F)c(Cl)c1)N1CCC(CN2CCc3ccccc3C2)CC1	.	2%	.	.	.
C/C(=N\NC(=O)c1c(Br)c(C)nn1C)c1ccc(NC(=O)c2ccoc2C)cc1	40*	0%	-7%	44*	147%
O=C(Nc1cccc([N+](=O)[O-])c1)c1ccncc1	-7	-3%	-1%	-2	-10%
CC(=O)Nc1c(C)nn(-c2ccccc2)c1N1CCC(C(=O)NCc2cccc(F)c2)CC1	.	-9%	.	.	.
Cc1ccc(NC(=O)COC(=O)c2ccccc2Cl)cc1S(=O)(=O)N(C)C	71*	?	.	32*	?
O=C(CCc1nnc(CCC2CCCCC2)o1)NCCc1ccccn1	-2	8%	2%	-1	54%
